According to PMC7826789 (International Journal of Molecular Sciences, 2021):

What was measured:
Details in all cases: Compound Concentration (nM):1000
CDKL3 = test system: CDKL3
CDKL5 = test system: CDKL5
CHEK1 = test system: CHEK1
CHEK2 = test system: CHEK2
CIT = test system: CIT
CLK1 = test system: CLK1
CLK2 = test system: CLK2
CLK3 = test system: CLK3
CLK4 = test system: CLK4
CSF1R-autoinhibited = test system: CSF1R-autoinhibited
CSF1R = test system: CSF1R
CSK = test system: CSK
CSNK1A1L = test system: CSNK1A1L
CSNK1A1 = test system: CSNK1A1
CSNK1D = test system: CSNK1D
CSNK1E = test system: CSNK1E
CSNK1G1 = test system: CSNK1G1
CSNK1G2 = test system: CSNK1G2
CSNK1G3 = test system: CSNK1G3
CSNK2A1 = test system: CSNK2A1
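Also: KINOMEscan scanMAX binding as percent activity remaining versus control; lower means stronger binding.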

Row | Structure (SMILES) | Percent Control (CDKL3) [%] | Percent Control (CDKL5) [%] | Percent Control (CHEK1) [%] | Percent Control (CHEK2) [%] | Percent Control (CIT) [%] | Percent Control (CLK1) [%] | Percent Control (CLK2) [%] | Percent Control (CLK3) [%] | Percent Control (CLK4) [%] | Percent Control (CSF1R-autoinhibited) [%] | Percent Control (CSF1R) [%] | Percent Control (CSK) [%] | Percent Control (CSNK1A1L) [%] | Percent Control (CSNK1A1) [%] | Percent Control (CSNK1D) [%] | Percent Control (CSNK1E) [%] | Percent Control (CSNK1G1) [%] | Percent Control (CSNK1G2) [%] | Percent Control (CSNK1G3) [%] | Percent Control (CSNK2A1) [%]
1 | Cl.O=C(Nc1ccc(Oc2ccc3[nH]c(NC(=O)c4ccco4)nc3c2)cc1)Nc1cc(C(F)(F)F)ccc1F [GW683134A] | 100 | 100 | 88 | 97 | 0.4 | 47 | 89 | 100 | 44 | 79 | 1.5 | 85 | 90 | 100 | 98 | 93 | 100 | 100 | 100 | 88
2 | CCc1ccc(Oc2nccc(-c3c(-c4ccc(F)cc4)ncn3C3CCNCC3)n2)cc1 [SB-242719] | 100 | 84 | 90 | 84 | 1.2 | 100 | 70 | 100 | 100 | 77 | 100 | 80 | 66 | 5.1 | 1.7 | 0.4 | 83 | 40 | 53 | 77
3 | COc1cc(C=NNc2ncnc3c2cnn3-c2ccccc2)ccc1O [GW513184X] | 100 | 100 | 100 | 97 | 96 | 48 | 83 | 82 | 60 | 100 | 100 | 100 | 100 | 77 | 86 | 51 | 100 | 57 | 93 | 28
4 | COc1ccc2cc(-c3c(-c4ccncc4)nc(-c4ccc(S(C)(=O)=O)cc4C)n3C)ccc2c1 [SB-633825] | 86 | 82 | 88 | 100 | 100 | 96 | 87 | 97 | 62 | 66 | 93 | 98 | 55 | 85 | 86 | 69 | 90 | 81 | 100 | 82
5 | NS(=O)(=O)c1ccc(N/N=C2\C(=O)Nc3ccc(Cl)cc32)cc1 [GW280670X] | 100 | 100 | 100 | 100 | 100 | 100 | 100 | 100 | 96 | 60 | 100 | 100 | 100 | 100 | 100 | 93 | 100 | 100 | 100 | 81
6 | CN(C)c1cc2c(Nc3ccc4c(cnn4Cc4ccccc4)c3)ncnc2cn1 [GW282974X] | 100 | 40 | 85 | 2.9 | 79 | 75 | 86 | 100 | 100 | 100 | 100 | 23 | 84 | 82 | 97 | 85 | 80 | 100 | 100 | 82
7 | NS(=O)(=O)c1ccc(N/N=C2\C(=O)Nc3ccc(C(=O)NCc4ccncc4)cc32)cc1 [GW300657X] | 84 | 6.5 | 100 | 67 | 87 | 67 | 17 | 92 | 75 | 83 | 99 | 87 | 60 | 83 | 92 | 98 | 87 | 100 | 67 | 53
8 | COc1ccc2c(-c3ccnc(Nc4cccc(OC(F)(F)F)c4)n3)cnn2n1 [GW810372X] | 0 | 14 | 100 | 100 | 97 | 1.3 | 2.8 | 32 | 2.4 | 86 | 100 | 100 | 100 | 92 | 100 | 100 | 98 | 100 | 100 | 67
9 | COc1cc2ncn(-c3cc(O[C@H](C)c4ccccc4Cl)c(C(N)=O)s3)c2cc1OC [GSK237701A] | 76 | 100 | 100 | 100 | 100 | 81 | 90 | 77 | 68 | 70 | 63 | 88 | 60 | 88 | 100 | 100 | 85 | 89 | 100 | 83
10 | Cc1cc(O)cc(C)c1/C=C/c1cncc(C(N)=O)c1 [GW435821X] | 100 | 100 | 100 | 99 | 98 | 89 | 100 | 100 | 74 | 87 | 34 | 80 | 100 | 100 | 100 | 86 | 100 | 100 | 100 | 90
11 | CCn1c(-c2nonc2N)nc2c(C#CC(C)(C)O)nc(OCCNC)cc21.Cl [GSK949675] | 100 | 100 | 100 | 86 | 44 | 100 | 87 | 100 | 90 | 100 | 100 | 100 | 100 | 94 | 100 | 100 | 100 | 92 | 100 | 100
12 | NS(=O)(=O)c1ccc(Nc2ncc(-c3ccccc3)o2)cc1 [GW572399X] | 100 | 100 | 100 | 100 | 100 | 100 | 100 | 100 | 100 | 58 | 100 | 100 | 100 | 100 | 100 | 83 | 100 | 100 | 100 | 76
13 | Cl.O=C(O[C@H]1CN[C@H](C#Cc2cc3ncnc(Nc4ccc5c(cnn5Cc5ccccc5)c4)c3s2)C1)N1CCOCC1 [GSK200398A] | 100 | 40 | 100 | 24 | 77 | 83 | 100 | 90 | 100 | 87 | 100 | 67 | 92 | 89 | 91 | 79 | 92 | 100 | 92 | 75
14 | NS(=O)(=O)c1ccc(N/N=C2\C(=O)Nc3ccc(-c4cnco4)cc32)cc1 [GW276655] | 37 | 16 | 100 | 93 | 79 | 36 | 24 | 100 | 37 | 88 | 100 | 92 | 78 | 76 | 60 | 96 | 100 | 72 | 91 | 50
15 | CCS(=O)(=O)c1ccc(OC)c(Nc2ncc(-c3cccc(OC)c3)o2)c1 [GW580509X] | 100 | 59 | 100 | 100 | 100 | 6.9 | 3.9 | 71 | 15 | 43 | 72 | 90 | 100 | 100 | 100 | 85 | 99 | 100 | 97 | 21
16 | O=C(Nc1n[nH]c2nc(-c3ccc(O)cc3)c(Br)cc12)C1CC1 [SB-725317] | 100 | 37 | 100 | 100 | 51 | 100 | 95 | 100 | 100 | 96 | 100 | 100 | 100 | 100 | 100 | 85 | 100 | 100 | 100 | 87
17 | COc1cc(N2CCN(C(C)C)CC2)ccc1Nc1nc(Nc2ccc(F)cc2C(=O)NC[C@@H](O)CO)c2cc[nH]c2n1 [GSK1392956A] | 100 | 43 | 94 | 0.2 | 80 | 1.6 | 2.6 | 77 | 7.5 | 100 | 100 | 86 | 68 | 35 | 31 | 46 | 52 | 32 | 29 | 51
18 | CC1=C(C(=O)Nc2ccc3[nH]ncc3c2)C(c2ccc3ccccc3c2)CC(=O)N1 (stereo not drawn) [GSK270822A] | 72 | 100 | 92 | 100 | 99 | 95 | 80 | 91 | 70 | 54 | 82 | 95 | 64 | 91 | 100 | 100 | 92 | 89 | 100 | 80
